BH1578 lux ind: inducers of Vibrio cholerae quorum light production without autoinducers, primary screen, BH1578 luxS cqsA deficient, single point | V. cholerae BH1578 lux reporter, luminescence, 6 h | activation, % at 18.7 µM | 0.16% of 350,000 active; in the data active = activation mostly above about 9.7%, no sharp cut-off; inconclusive = no clear call, values can overlap the other calls; inactive = mostly below about 3.7%
Sa RN4220 lethal: growth inhibition of S. aureus RN4220, primary screen, OD600. 16 h. inhibition, % (concentration not given with the values). 0.33% of 330,000 active. AID 1259311, 2017; in the data active = inhibition above about 85%
CCHFV vOTU inh: CCHFV vOTU protease inhibitors, primary screen, biochemical, Pep-AMC substrate, fluorescence; Crimean-Congo hemorrhagic fever virus L polyprotein viral ovarian tumor (vOTU) protease …; inhibition, % at 11.5 µM; 0.55% of 370,000 active; in the data active = inhibition above about 30%
Mtb hypoxia rep: PubChem AID 1159583 | M. tuberculosis hypoxia-regulated fluorescent reporter, fluorescence | fluorescence inhibition, % (test concentration not listed) | 0.1% of 300,000 active; in the data active = fluorescence inhibition mostly above about 23%, no sharp cut-off; inactive = mostly below about 17%
ugtP null kill: growth inhibition of ugtP-null S. aureus, primary screen, RN4220 ugtP deletion, OD600 | growth inhibition, % (test concentration not listed) | 16 h | AID 1259309, 2017 | 0.54% of 330,000 active; in the data active = growth inhibition above about 68%
PfHsp40 yeast: rescue of yeast from PfHsp40 toxicity, primary screen, S. cerevisiae, ATP luminescence; S. cerevisiae expressing PfHsp40, growth rescue; growth rescue, % at 12.5 µM; 0.68% of 340,000 active; AID 504582, 2011; in the data active = growth rescue above about 28%, passing the limit was not always enough; inconclusive = no clear call, values can overlap the other calls;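 also: yeast W303a lacking pdr1 and pdr3 grown in galactose medium; growth measured after three days at 30 °C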
Large screens that a line does not name were inactive. This is a sample that favours compounds with a hit; in the whole collection about 1.7% have one here.

CC(=O)NC(c1ccc(C)cc1)c1cc(Cl)c2cccnc2c1O (stereo not given)	none (no result: Sa RN4220 lethal, Mtb hypoxia rep, ugtP null kill)
Clc1ccc(/C=C/c2nc3ccccc3[nH]2)cc1	none (no result: BH1578 lux ind)
CCOc1ccc(NS(=O)(=O)c2ccc(NC(=S)NC(=O)CC(C)C)cc2)cc1	ugtP null kill 87.0 (no result: Mtb hypoxia rep)
CCOc1ccc(C(=O)Nc2ccc3c(c2)OCCO3)cc1OC	none
Oc1c(C(c2ccc(Cl)cc2)N2CCCC2)cc(Cl)c2cccnc12 (stereo not given)	Sa RN4220 lethal 100, ugtP null kill 100, PfHsp40 yeast 53
CSC(=S)NN=C(C)c1cccc(C)n1	PfHsp40 yeast 64 (no result: Sa RN4220 lethal, Mtb hypoxia rep, ugtP null kill)
CC(C)=CCCC1(C)C=Cc2c(c(C)cc3c2[nH]c2cc(O)ccc23)O1 (stereo not given)	ugtP null kill 100.6, PfHsp40 yeast inconclusive (no result: Mtb hypoxia rep)
Cc1ccc(S(=O)(=O)N2CCOCC2)cc1NC(=O)CSc1ccc(Cl)cc1	none
CCCC(=O)NC(=S)Nc1ccc(S(=O)(=O)Nc2ccc(OCC)cc2)cc1	ugtP null kill 88
Cc1ccccc1NC(=O)COC(=O)c1cc(S(=O)(=O)N2CCOCC2)ccc1C	Mtb hypoxia rep 32
C#CCOCCOCCOCCNc1nc(N2CCOCC2)nc(N2CCN(C(=O)C(CCCCN)n3cc(CCC(=O)O)nn3)CC2)n1 (stereo not given)	none (no result: BH1578 lux ind, CCHFV vOTU inh, PfHsp40 yeast)
CCc1nnc(NS(=O)(=O)c2ccc(NC(=S)NC(=O)c3ccc(F)cc3)cc2)s1	ugtP null kill 87.3
Cn1cnc([N+](=O)[O-])c1S(=O)(=O)Oc1ccc(Cl)cc1	PfHsp40 yeast 233 (not shown: Mtb hypoxia rep)
Cc1cc(C=C2SC(N)=NC2=O)c(C)n1-c1ccccc1	none (no result: BH1578 lux ind, CCHFV vOTU inh, PfHsp40 yeast)
Oc1[nH]c2ccccc2c1N=NC(=S)N1CCOCC1	none (no result: Sa RN4220 lethal, CCHFV vOTU inh, Mtb hypoxia rep, ugtP null kill)
Cc1onc(-c2c(Cl)cccc2Cl)c1C(=O)NC1C(=O)N2C1SC(C)(C)C2C(=O)O (stereo not given)	Sa RN4220 lethal 100.8, ugtP null kill 100.5
C=CCc1ccc(O)c(-c2ccc(O)c(CC=C)c2)c1	PfHsp40 yeast 233 (no result: Mtb hypoxia rep)
O=C(Cc1cccs1)NN=CC=Cc1ccccc1[N+](=O)[O-]	none (no result: BH1578 lux ind, CCHFV vOTU inh, PfHsp40 yeast)
Cc1nc(NC(=O)CSc2nnc(-c3ccc4c(c3)OCO4)o2)c(Cl)cc1Cl	none
CC(C)CC(=O)NC(=S)Nc1ccc(S(=O)(=O)Nc2nccs2)cc1	ugtP null kill 91.6
CC1S/C(=N/N=Cc2cccc([N+](=O)[O-])c2)NC1=O (stereo not given)	none (no result: BH1578 lux ind, CCHFV vOTU inh, PfHsp40 yeast)
CC(C)CC(=O)NC(=S)Nc1ccc(S(=O)(=O)NC(C)(C)C)cc1	ugtP null kill 86.7
CCOC(=O)c1ccc(NC(=O)CCc2nc(-c3ccccc3Cl)no2)cc1	PfHsp40 yeast 33.7
CC1CCc2[nH]c3ccc(C(=O)O)cc3c2C1 (stereo not given)	none
Cc1cc(=O)oc2c(O)c(O)ccc12	none (no result: Sa RN4220 lethal, Mtb hypoxia rep, ugtP null kill)
COc1cccc(C=NNC(=O)c2sc(N)nc2C)c1OC	none (no result: BH1578 lux ind, CCHFV vOTU inh, PfHsp40 yeast)
CC(=O)N1C(Cc2ccccc2)C=C[C@]1(C)C(=O)NCCc1c[nH]c2ccccc12 (stereo not given in full)	none (no result: BH1578 lux ind, CCHFV vOTU inh, PfHsp40 yeast)
O=[N+]([O-])c1cc(Br)cc(/C=N/n2cnnc2)c1O	PfHsp40 yeast 203.7 (no result: Sa RN4220 lethal, Mtb hypoxia rep, ugtP null kill)
CCOC(=O)CN1C(=O)N[C@@H](c2cccc(F)c2)C(C(C)=O)=C1C	none (no result: Sa RN4220 lethal, Mtb hypoxia rep, ugtP null kill)
COc1ccc(C=NNC(=O)c2c(C)nc3ccccn23)cc1[N+](=O)[O-]	none (no result: BH1578 lux ind, CCHFV vOTU inh, PfHsp40 yeast)
CCc1nnc(NS(=O)(=O)c2ccc(NC(=S)NC(=O)c3cccnc3)cc2)s1	none
Oc1c(C(c2ccccn2)N2CCC(Cc3ccccc3)CC2)cc(Cl)c2cccnc12 (stereo not given)	Sa RN4220 lethal 93, ugtP null kill 88 (no result: BH1578 lux ind, PfHsp40 yeast)
CCCCCCCCCCCCCCCC(=O)OCC(COP(=O)([O-])OCC[N+](C)(C)C)OC(=O)CCCCCCCCCCCCCCC (stereo not given)	none (no result: BH1578 lux ind, CCHFV vOTU inh, PfHsp40 yeast)
O=C(NN=Cc1ccco1)c1cc(Br)ccc1OCc1ccccc1	none (no result: BH1578 lux ind, CCHFV vOTU inh, PfHsp40 yeast)
Cc1cc(C=C2SC(N)=NC2=O)c(C)n1-c1ccc(F)cc1	none (no result: BH1578 lux ind, CCHFV vOTU inh, PfHsp40 yeast)
Cc1onc(-c2ccccc2Cl)c1C(=O)NC1C(=O)N2C1SC(C)(C)C2C(=O)O (stereo not given)	Sa RN4220 lethal 98.6, ugtP null kill 100.0 (no result: BH1578 lux ind, CCHFV vOTU inh, PfHsp40 yeast)

High-throughput results as filed in PubChem BioAssay.
